In article PMC4552634, “A New Set of Chemical Starting Points with Plasmodium falciparum Transmission-Blocking Potential for Antimalarial Drug Discovery” (PLoS ONE, 2015):
Read-outs that look alike come from different tables or passages of the source. The campaign covered roughly 13,000 compounds. About 3,200 (25%) showed an effect of 50% or more. The list shows a part of the results.

Test system: P. falciparum stage V gametocytes
Set-up: BacTiter-Glo ATP luminescence viability of purified stage V gametocytes in 384-well plates, per cent inhibition versus DMSO
Conditions: 48 h, 5 µM, inhibitor

| SMILES | % Inhibition [%] | % Inhibition (% Inhibition) [%] |
| --- | --- | --- |
| Cc1cccc2nc(-c3ccc(-c4ccc(CN5CCCC(N)C5)cc4)s3)[nH]c12.O=C(O)C(F)(F)F (stereo not drawn) [TCMDC-133864] | 61.01 | – |
| CN1CCc2ccc(NC(=O)Nc3ccc(-c4ccccc4)cc3)cc2C1 [TCMDC-133725] | -3.896 | – |
| Cc1cc(N[C@@H](Cc2ccccc2)C(=O)NCCOc2ccccc2)nc(NCc2ccccc2C)n1 [TCMDC-134906] | -0.6796 | – |
| COc1ccc2nccc([C@@H](O)CN3CCC(NC(=O)C(c4cccs4)N4CCN(c5ccc(F)cc5)CC4)CC3)c2c1 (stereo partly shown) [TCMDC-141100] | 25.13 | – |
| CCCCc1ccc(C(=O)NC2CCN(C[C@H](O)c3ccnc4ccc(OC)cc34)CC2)cc1 [TCMDC-141040] | -10.19 | – |
| COc1cc(F)c2ncc(Cl)c(CCN3CCC(NCc4ccc5c(c4)OCCO5)CC3)c2c1 [TCMDC-135624] | 2.949 | – |
| O=C(Nc1ccc(Cn2ncc(N3CCCNCC3)c(Cl)c2=O)cc1)Nc1ccc(-c2ccccc2)cc1 [TCMDC-141927] | – | -25.81 |
| CCNc1cc(C(=O)N[C@@H](Cc2ccccc2)[C@H](O)CNC(CC)c2cccc(Cl)c2)cc(N2CCCC2=O)c1 (stereo partly shown) [TCMDC-135264] | 64.68 | – |
| CC(C)Cc1ccc(N2CCN(CCCCNC(=O)c3ccc(NC(=O)c4ccc(Cl)c(Cl)c4)cc3)CC2)cc1 [TCMDC-138251] | -11.88 | – |
| CC(C)Oc1ccccc1-c1csc(C(=O)NCC2CCN(Cc3ccc(C(C)(C)C)cc3)C2)c1 (stereo not shown) [TCMDC-134512] | 5.537 | – |
| CN1CCCc2cc(NC(=O)c3cc(-c4ccc(Cl)cc4)cs3)ccc2C1 [TCMDC-134050] | 7.243 | – |
| COc1ccc(C2CCN(CCCCNC(=O)c3ccc(NC(=O)c4ccc(Cl)cc4)cc3)CC2)c(OC)c1 [TCMDC-138254] | 47.57 | – |
| COc1cc(CC2c3cc(O)c(Cl)cc3CCN2C)c(OC)cc1C (stereo not shown) [TCMDC-137434] | 71.2 | – |
| CN1CCN(CCCN(Cc2cccc(-c3cccc(CNCc4ccc5c(c4)OCO5)c3)c2)C(=O)CCC2CCCC2)CC1 [TCMDC-140556] | 67.58 | – |
| COc1ccc(C2CC(c3cccs3)=NN2C(=O)CNc2ccccc2F)cc1OC (stereo not drawn) [TCMDC-123552] | -9.982 | – |
| CC[C@H](C)CNC(=O)c1ccnc(-c2cccc(CN(C)C3CCN(C)CC3)c2)c1 [TCMDC-134243] | -9.422 | – |
| COc1ccc(NC(=O)/C=C/c2ccccc2Cl)cc1OCCN1CCC(c2nc3ccccc3[nH]2)CC1 [TCMDC-140921] | -39.17 | – |
| NC1CCCN(Cc2ccc(-c3cccc(-c4nc5ccc(F)cc5[nH]4)c3)cc2)C1 (stereo not shown) [TCMDC-133840] | 68.96 | – |
| COc1ccc2nccc(N3CCC(CCNCc4ccc5c(n4)NC(=O)CS5)CC3)c2n1 [TCMDC-141944] | 32.25 | – |
| Cc1ccc(Nc2nccc(NCC(O)c3ccc(C(F)(F)F)cc3)n2)cc1 (stereo not shown) [TCMDC-136593] | 10.35 | – |
| COc1ccc(-c2cccc(NC(=O)c3cccc(C#N)c3)c2)cc1CN1CCC(O)CC1 [TCMDC-132626] | 84.74 | – |
| Nc1c(C(=O)NCCCCN2CCN(c3nsc4ccccc34)CC2)sc2ccccc12 [TCMDC-137254] | -32.13 | – |
| CCN(C(=O)NC)C1c2cc(C#N)ccc2OC(C)(C)C1O (stereo not drawn) [TCMDC-131556] | 13.93 | – |

| SMILES | % Inhibition [%] | % Inhibition (% Inhibition) [%] |
| --- | --- | --- |
| CCn1c(-c2nonc2N)nc2c(Cl)ncc(O[C@H](CCN)c3ccccc3F)c21 [TCMDC-133566] | -5.634 | – |
| Cc1cccc2[nH]c(-c3ccc(-c4cccc(NC(=O)Nc5cccc(C#N)c5)c4)cc3)nc12 [TCMDC-133198] | 83.69 | – |
| Cc1cccc2nc(-c3ccc(-c4cccc(NC(=O)CCc5c[nH]cn5)c4)s3)[nH]c12 [TCMDC-132161] | 5.175 | – |
| CC(CN)OCn1cnc2c(N)ncnc21 (stereo not drawn) [TCMDC-137691] | 4.807 | – |
| O=C(Nc1cccc(CN2CCCN(Cc3ccc(O)cc3)CC2)c1)c1ccc2ccccc2c1 [TCMDC-141857] | 26.89 | – |
| c1csc(-c2nc(N3CCCC3)ncc2-c2ccsc2)n1 [TCMDC-125373] | 23.84 | – |
| CC(=O)Nc1ccc(CN2CCC(N(C)c3ccc(NC(=O)c4cccc(C)c4)cc3)CC2)cc1 [TCMDC-134985] | -13.81 | – |
| COc1cccc(CNc2noc(-c3c(-c4ccccc4)noc3C)n2)c1OC [TCMDC-134204] | 10.03 | – |
| Cc1ccc(CCNCC(O)c2cccc(C(F)(F)F)c2)cc1 (stereo not shown) [TCMDC-131447] | 15.63 | – |
| O=C(NCc1ccc(Cl)c(Cl)c1)c1ccc(C2CCN(Cc3ccc4nc[nH]c4c3)CC2)cc1 [TCMDC-133069] | -61.63 | – |
| COc1ccc(CN2CCC(Oc3cccc(NC(=O)c4ccc(C(F)(F)F)cc4)c3)CC2)cc1 [TCMDC-133735] | -21.77 | – |
| O=C(O)C(F)(F)F.O=C1CCCN1CCCNCc1cccc(-c2ccc(-c3nc4cc(C(F)(F)F)ccc4[nH]3)s2)c1 [TCMDC-132757] | -29.57 | – |
| Cc1c(C)c2c(c(C)c1O)CC[C@](C)(C(=O)N1CCC(CN3CCC(c4c[nH]c5ccccc45)CC3)CC1)O2 [TCMDC-139892] | -67.77 | – |
| CC(C)OC(=O)c1ccc(NC(=O)N[C@@H](Cc2ccc(O)cc2)C(=O)NC2CCC(CCN3C4CCC3c3ccccc34)CC2)cc1 (stereo partly drawn) [TCMDC-136163] | 13.63 | – |
| Cc1cc(N[C@@H](Cc2ccccc2)C(=O)NC2CCCC2)nc(NCc2ccccc2C)n1 [TCMDC-134902] | -12.74 | – |
| CCOc1cc(C(=O)Nc2ccccc2N2CCN(S(C)(=O)=O)CC2)cc(OCC)c1OCC [TCMDC-124994] | 1.091 | – |
| CCOc1cc(CC)ccc1C1CCN(CCCCNC(=O)c2ccc(NC(=O)c3ccc(C#N)cc3)cc2)CC1 [TCMDC-138662] | 87.14 | – |
| Cc1c(CC(=O)N(C)C2CCN(CCCCCNC(=O)/C=C/c3ccc(Cl)c(Cl)c3)CC2)sc2ccc(Cl)cc12 [TCMDC-139994] | -4.891 | – |
| COC(=O)c1ccc(CC(C)NCC(O)c2cccc(I)c2)cc1 (stereo not shown) [TCMDC-131484] | -10.65 | – |
| CC(Cc1ccc(CNC(=O)c2ccc(CC(C)NCCc3cccc(Cl)c3)cc2)cc1)NCCc1cccc(Cl)c1 (stereo not drawn) [TCMDC-139659] | 108.3 | – |
| CN1CCCc2cc(NC(=O)C=Cc3ccc(-c4ccc(F)cc4F)o3)ccc2C1 [TCMDC-134051] | 105.5 | – |
| O=C(Nc1cccc(CN2CCCN(CCc3ccccc3)CC2)c1)c1cc2ccccc2s1 [TCMDC-141870] | 77.28 | – |
| COc1ccc2nccc([C@@H](O)CN3CCC(NS(=O)(=O)c4cc5c(cc4Cl)SCC(=O)N5)CC3)c2c1 [TCMDC-141159] | 4.839 | – |
